In PubChem BioAssay AID651858 (Broad Institute, 2012):
The other results are listed elsewhere or left out. Unmarked numbers belong to inactive results.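 How the source made its calls: active means at highest dose tested, delta Tm positive; inactive means the rest.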

Experiment: dye-only thermal melt shift artefacts – biochemical, thermal shift counterscreen, cherry-pick, artefact control for Keap1-Nrf2 interaction inhibitor project, dose response (AID 651858)
Conditions: Sypro Orange dye-only thermal melt, no protein, top dose 50 µM, stronger effect = higher value

Q: Which delta Tm does the source give for Nc1ccc2nc3c(=O)[nH]c(=S)[nH]c3nc2c1 here?
A: The delta Tm was -27.3 °C.

Q: For COc1ccc(C2c3ccc(O)cc3Oc3ncn(CCCO)c(=N)c32)cc1OC (stereo not given), which delta Tm is on record?
A: Its delta Tm is -26.7 °C.

Q: With CCCC(=O)Nc1ccc(C(=O)NCCCn2ccnc2)cc1 as the molecule, how does the delta Tm read?
A: Its delta Tm is -28 °C.

Q: Which delta Tm does the source give for CCCC1OC23CCCCC2C(C#N)(C#N)C1(C#N)C(=N)O3 (stereo not given) here?
A: The delta Tm was -28.4 °C.

Q: With O=C(Nc1ccccn1)C1CCN(S(=O)(=O)c2ccc3c(c2)OCCO3)CC1 as the molecule, how does the delta Tm read?
A: Its delta Tm is -21.3 °C.
